According to PubChem BioAssay AID1851 (National Center for Advancing Translational Sciences (NCATS), 2009):
Several values for one entry are separate records, joined by “and”; a condition that tells them apart may be missing. Identical values can stand only once. The whole screen tested about 16,000 compounds, of which about 2,600 (16%) were called active. About 20% were inconclusive and are not listed. Calls follow the shape of the dose curve; as a rule, active = well fitted curve in the direction sought with a large enough effect; inconclusive = small, poorly fitted or top-dose-only effect, or effect the other way; inactive = no such curve, though single readings can be large or run the other way. A selection follows. Some structures have more than one record in an assay (separate samples or runs), and their calls can disagree. Peptide text beside a SMILES is read from it.

The molecules below were run against Cytochrome P450 2D6 (Homo sapiens) (UniProt P10635) (assay: Cytochrome panel assay with activity outcomes). Settings: recombinant CYP, pro-luciferin dealkylation, luminescence, p450-cyp2d6; series mostly up to 57.1 µM; activity, negative = inhibition: at the top concentration.
Chain of Cytochrome P450 2D6 (Homo sapiens) (P10635 whole entry, looked up): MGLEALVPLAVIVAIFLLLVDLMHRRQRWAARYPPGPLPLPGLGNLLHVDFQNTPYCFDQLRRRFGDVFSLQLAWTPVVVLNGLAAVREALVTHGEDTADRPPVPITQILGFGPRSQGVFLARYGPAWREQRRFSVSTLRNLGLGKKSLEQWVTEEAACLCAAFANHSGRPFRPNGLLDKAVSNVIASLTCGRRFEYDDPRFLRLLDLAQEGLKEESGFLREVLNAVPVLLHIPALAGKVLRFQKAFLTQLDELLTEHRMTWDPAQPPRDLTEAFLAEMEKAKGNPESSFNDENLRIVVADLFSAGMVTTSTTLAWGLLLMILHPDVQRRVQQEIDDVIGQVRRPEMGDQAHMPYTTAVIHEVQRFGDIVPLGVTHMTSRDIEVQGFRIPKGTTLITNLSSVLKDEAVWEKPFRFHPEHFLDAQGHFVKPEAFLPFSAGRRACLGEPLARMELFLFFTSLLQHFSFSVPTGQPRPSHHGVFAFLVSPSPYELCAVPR
% is scaled to controls: 0 for no effect and ±100 for the full control effect.

Compound | activity, negative = inhibition | AC50
OC[C@@H]1O[C@@H](O)[C@H](N=Cc2ccc3c(c2)OCO3)[C@@H](O)[C@@H]1O | 0.161% [at 11.4 µM] (inactive) | 
COc1ccc(-n2c(=O)c(-c3cn(C)c4ccccc34)nc3cnc(OC)nc32)cc1 | -8.38% (inactive) | 
CC1=NCC[N@@+]1(CCc1ccccc1)Cc1ccccc1 |  | 0.0501 µM (active)
Clc1ccccc1-c1nc(-n2ccnc2)c2ccccc2n1 |  | 12.6 µM (active)
Cc1ccc(NC(=S)NCCN2CCOCC2)cc1C | -2.36% (inactive) | 
O=C(Nc1ccc(Br)cc1)C1CCC(=O)N1Cc1ccccc1Cl (stereo unspecified) | -23.9% (inactive) | 
CCCCCOC(=O)CSc1nnc(-c2ccccc2)c(=O)[nH]1 | 16.4% (inactive) | 
O=C(O)[C@@H]1[C@@H](C(=O)NCc2ccccn2)[C@@H]2C=C[C@@H]1O2 | 8.57% [at 11.4 µM] (inactive) | 
CC(=O)OC[C@@H]1O[C@H](C/C=N\O[C@@H](C)c2cn([C@H]3COC[C@H]3O)nn2)C=C[C@@H]1OC(C)=O | 10.3% [at 11.4 µM] (inactive) | 
Cl/C(=C\n1cncn1)c1ccc(Cl)cc1Cl | -3.83% (inactive) | 
COc1ccc(C(=O)NCS(=O)(=O)c2ccc(C)cc2)cc1 | -15.2% (inactive) | 
CN(C(=O)CCCOc1ccc2[nH]c(=O)ccc2c1)C1CCCCC1 | -4.66% (inactive) | 
Cc1nnc(NC(=O)CCC(=O)NCc2cccs2)s1 | -29.9% (inactive) | 
O=[N+]([O-])c1cccnc1N1CCCCC1 | 6.64% (inactive) | 
CS(=O)(=O)Nc1ccc([N+](=O)[O-])cc1OC1CCCCC1 |  | 0.0501 µM (active)
COc1ccc(C(=O)N2CCC3(CCCN(C(=O)Nc4cccc(F)c4)C3)CC2)cc1 | -16.4% (inactive) | 
OCCNc1ncnc2nc[nH]c12 | -4.05% [at 11.4 µM] (inactive) | 
COc1ccc(-c2cc(C(F)(F)F)n3ncc(C(=O)NCC4CCCO4)c3n2)cc1OC (stereo unspecified) | 3.76% (inactive) | 
O=C(CSc1nnc(-c2ccccc2)n1-c1ccccc1)c1cccs1 |  | 2.51 µM (active)
CN1CCN(c2nc(-c3ccccc3)cc(C(F)(F)F)n2)CC1 |  | 17.8 µM (active)
O=C(Nc1ccc(-c2csc(-c3ccccc3)n2)cc1)c1ccccc1Cl | 19.1% (inactive) | 
O=C(CSc1nc2ccc([N+](=O)[O-])cc2s1)c1ccc2ccccc2c1 | -13.4% [at 11.4 µM] (inactive) | 
C#CCCCO/N=C1/[C@H]2O[C@@H]2[C@@H](O)[C@H]2[C@H]1CCn1c(=O)n([C@@H](CC)c3ccccc3)c(=O)n12 | -15.4% [at 11.4 µM] (inactive) | 
CCOC(=O)c1sc2nc(CC(=O)OC)nc(NCc3ccc(F)cc3)c2c1C |  | 25.1 µM (active)

Compound | activity, negative = inhibition | AC50
O=C(C1=C(O)C(=O)N(Cc2ccco2)C1c1ccccc1)c1cccs1 (stereo unspecified) | -5.75% (inactive) | 
CC(=O)N[C@@H](CC(=O)O)C(=O)N[C@@H](CCC(=O)O)C(=O)O (Ac-Asp-Glu-OH) |  | inactive
CCOC(=O)C1C(=O)C=C(c2ccc(NS(C)(=O)=O)cc2)CC1c1ccco1 (stereo unspecified) | -19.3% (inactive) | 
Cc1csc(NC(=O)CNS(=O)(=O)c2cccs2)n1 | 1.06% (inactive) | 
C[C@H](O/N=C1/[C@H]2O[C@@H]2[C@@H](O)[C@H]2[C@H]1CCn1c(=O)n(-c3ccccc3)c(=O)n12)c1cn([C@H]2COC[C@H]2O)nn1 | -1.7% [at 11.4 µM] (inactive) | 
CC1(C)Oc2ccc(C#N)cc2[C@H](N2CCCC2=O)[C@H]1O | 3.54% (inactive) | 
O=C1[C@@H]2C=CC=CC2=NC(=S)N1CCN1CCC(=C(c2ccc(F)cc2)c2ccc(F)cc2)CC1 |  | 12.6 µM (active)
CC(C)=CCC/C(C)=C/CO/N=C1/C[C@@H](O)[C@@H](O)[C@@H]2[C@@H]3C(=O)N(C4CCCCC4)C(=O)[C@H]3CC[C@@H]12 | 2.55% [at 11.4 µM] (inactive) | 
COc1cc(Br)cc2cc(C(=O)NCC3CCCO3)c(=O)oc12 (stereo unspecified) | -18.9% (inactive) | 
N/C(=N\O)c1cn([C@@H]2O[C@@H](CO)[C@H](O)[C@@H]2O)c2ncnc(NO)c12 | 14.4% [at 11.4 µM] (inactive) | 
Nc1ccc(C(=O)C[C@H](N)C(=O)O)cc1O | -0.576% [at 11.4 µM] (inactive) | 
O=C(O)[C@@H]1[C@@H](C(=O)NCc2ccncc2)[C@@H]2C=C[C@@H]1O2 | -9.91% [at 11.4 µM] (inactive) | 
O=C(CSCc1ccc(Cl)cc1)Nc1nccs1 |  | 5.62 µM (active)
Nc1ncnc(N(c2ccccc2)C2CCCCC2)c1[N+](=O)[O-] | 19.7% (inactive) | 
Cc1ccc(NS(=O)(=O)c2cc(C(=O)N3CCc4ccccc4C3)ccc2Cl)cc1 | -24.1% (inactive) | 
CC(C)OC(=O)c1cccc(C(=O)Oc2ccc(Br)cc2)n1 | 17.4% (inactive) | 
Clc1ccccc1-c1nc(NCc2cccnc2)c2ccccc2n1 |  | 20 µM (active)
COc1ccc(CCNC(=O)CC(NS(=O)(=O)c2ccc(NC(C)=O)cc2)C(C)C)cc1OC (stereo unspecified) | -8.43% (inactive) | 
CCCOc1ccc(C2C(=O)N(C3CCCCC3)CC(=O)N2C2CC2)cc1OC (stereo unspecified) | -0.0714% (inactive) | 
CN(C(=O)c1c(O)c2ccccc2n(C)c1=O)c1ccccc1 | -7.86% (inactive) | 
Cc1ccc(N(C(=O)c2csnn2)C(C(=O)NC(C)(C)C)c2cccs2)cc1 (stereo unspecified) | -13.7% (inactive) | 
Fc1ccc(N2CCN(c3ccc4c(C(F)(F)F)cc(C(F)(F)F)nc4n3)CC2)cc1 | -0.372% (inactive) | 
CCO/C([O-])=N/c1c[n+](N2CCOCC2)no1 | 11.1% [at 25.6 µM] (inactive) | 
Cc1[nH]n(-c2ccccc2)c(=O)c1CCOC(=O)c1ccc(C(F)(F)F)cc1 | -16% (inactive) | 

Compound | activity, negative = inhibition | AC50
c1cnc(N2CCN(Cc3ccc4c(c3)OCO4)CC2)nc1 |  | 1 µM (active) and 200 nM (active) and inactive
COc1ccccc1CNc1cc(-c2ccccc2Cl)ncn1 |  | 12.6 µM (active)
CN(C)CCCN1c2ccccc2Sc2ccc(C(F)(F)F)cc21 |  | 794 nM (active) and 398 nM (active)
NC(Cc1ccccc1)=NCC(=O)O | 9.41% [at 11.4 µM] (inactive) | 
COc1ccc(O[C@H]2C=C[C@@H](c3ccccc3)O[C@H]2CO/N=C(/C)CCC(=O)OC[C@@H]2O[C@H](C#Cc3ccccc3)C=C[C@@H]2Oc2ccc(C)cc2)cc1 | 11.9% [at 11.4 µM] (inactive) | 
N#CC(c1ccccc1F)(c1ncc(C(F)(F)F)cc1Cl)N1CCOCC1 (stereo unspecified) | -15.7% (inactive) | 
Cc1ccc(-c2ccc(/C=N/NC(=S)Nc3ccccc3)o2)cc1[N+](=O)[O-] | 5.91% (inactive) | 
Cc1ccc(C2CC(C(F)(F)F)n3nc(C(=O)NCCN4CCOCC4)cc3N2)cc1 (stereo unspecified) | 0.576% (inactive) | 
CCNC(=S)NNC(=O)c1cc(C2CC2)nc2ccccc12 | -6.71% (inactive) | 
COc1ccc(-c2nc3ccccc3c(=O)n2N)cc1 | -1.03% (inactive) | 
COc1ccc(N2CCN(C(=S)Nc3cc(C)cc(C)c3)CC2)cc1 | -6.18% (inactive) | 
Cc1noc(C)c1C(=O)N1CCC2(CC1)CN(c1ncccn1)C2 | 4.38% (inactive) | 
Cc1c(-c2c(C#N)c(N)nc3c2CCCCCC3)cnn1C | -4.87% (inactive) | 
CC(C)(C)c1ccc(C(=O)Nc2ccc(NC(=O)c3ccco3)cc2)cc1 | -9.98% (inactive) | 
CS(=O)(=O)c1ccc([C@H](O)[C@H](CO)NC(=O)C(Cl)Cl)cc1 | -2.23% [at 25.6 µM] (inactive) | 
Cc1noc(C)c1-c1nc(NC2CCNCC2)c2ccccc2n1 | -9.54% (inactive) | 
Cn1c(=S)c2[nH]c(SCCN3C(=O)c4ccccc4C3=O)nc2n(C)c1=O | 2.46% [at 11.4 µM] (inactive) | 
COc1ccc(NC(=O)N2CCCC3(CCN(C(=O)c4c(C)noc4C)CC3)C2)cc1 |  | 10 µM (active)
c1ccc(-c2nc3ccccn3c2NCc2ccc3c(c2)OCO3)cc1 |  | 3.98 µM (active)
COc1ccc2cc(C(=O)Nc3ccc(F)cc3)sc(=O)c2c1OC | -20.8% (inactive) | 
CC(=O)N[C@@H](Cc1c[nH]c2ccccc12)C(=O)OCc1cc(C(F)(F)F)cc(C(F)(F)F)c1 | 17.4% (inactive) | 
Cc1sc(=NC(=O)c2ccco2)n(C)c1-c1ccccc1 | -2.23% (inactive) | 
CC(C)NC[C@@H](O)c1ccc(O)c2ncccc12 | -18.5% [at 11.4 µM] (inactive) | 
C=CCNC(=S)Nc1ccc2nc(C)c(C)nc2c1 | -21.9% (inactive) | 

Compound | activity, negative = inhibition | AC50
CCOc1ccc2nc3cc(N=Nc4ccc(N)nc4N)ccc3c(N)c2c1 | -4.78% [at 11.4 µM] (inactive) | 
COc1cc(/C=C2/C(=N)N3C=CSC3=NC2=O)ccc1OCCCOc1ccccc1C | 7.61% (inactive) | 
O=C(c1cccc(F)c1)N1CCC2(CCN(Cc3cc(C(F)(F)F)cc(C(F)(F)F)c3)CC2)CC1 | 0.176% (inactive) | 
CCC(C)NS(=O)(=O)c1ccc(OCC(=O)Nc2ccc3c(c2)OCCO3)cc1 (stereo unspecified) | -22.9% (inactive) | 
O=C(C1CCN(S(=O)(=O)N2CCOCC2)CC1)N1CCN(c2ccccc2)CC1 | 7.34% (inactive) | 
Cc1cc2nc(C)n(CCCN)c2cc1C | -23.3% (inactive) | 
O=S(=O)(O)c1ccc(N=Nc2ccc3c(S(=O)(=O)O)cccc3c2O)c2ccccc12 | -18.7% [at 11.4 µM] (inactive) | 
Cc1cccc2sc(NC(=O)C3c4ccccc4Oc4ccccc43)nc12 | -27% (inactive) | 
COCCNC(=O)Cn1cnc2ccc(S(=O)(=O)N3CCC(C)CC3)cc2c1=O | 30.8% (inactive) | 
Cc1ccc(NC(=O)C(=O)NCc2ccc(/C=C(/C#N)C(=O)NCc3cccnc3)o2)cc1 | -9.29% (inactive) | 
O=C(NC(=S)Nc1cccc(Cl)c1N1CCCC1)c1ccc(-c2cccc([N+](=O)[O-])c2)o1 | 1.82% (inactive) | 
Cc1ccc(S(=O)(=O)N(CCCN2CCCC2=O)Cc2cc3c(C)ccc(C)c3[nH]c2=O)cc1 |  | 14.1 µM (active)
O=C(O)/C=C\c1cnc[nH]1 | -4.82% (inactive) | 
C#CCCCO/N=C1/C[C@@H](O)[C@@H](O)[C@@H]2[C@@H]3C(=O)N(C[C@@H]4CCCO4)C(=O)[C@H]3CC[C@@H]12 | 9.44% [at 11.4 µM] (inactive) | 
CC(=O)NCCNc1ncnc2ccc(-c3ccccc3C#N)cc12 | -9.82% (inactive) | 
CS(=O)(=O)N1CCC2(CCN(c3ccccc3)CC2)CC1 | 14.5% (inactive) | 
O=C(/C=C/c1ccccc1)N1CCN(Cc2nc3ccccc3c(=O)[nH]2)CC1 | -21.2% (inactive) | 
COc1ccccc1NC(=O)CN1CCN(C2c3ccccc3-c3ccccc32)CC1 |  | 0.0251 µM (active)
CC(=O)Nc1nnc(SCc2ccc(F)cc2)s1 | -0.935% (inactive) | 
CCOC(=O)c1c(C)c(C(=O)N2CCCCCC2)c(C)n1C |  | 11.2 µM (active)
CCNC(=O)COC(=O)c1cc(-c2ccc(OC)cc2)nc2ccccc12 | -27.2% (inactive) | 
O=C(N/N=C/c1cccc(F)c1)c1csc2c1CCCC2 | -28.5% (inactive) | 
CC(=O)c1ccc(NC(=O)C2CC(c3ccc(F)cc3)=NO2)cc1 (stereo unspecified) | -28.2% (inactive) | 
C[C@@H](C(=O)NCc1ccccn1)[C@@H]1C[C@@]1(C)[C@@H](NC(=O)OCc1ccccc1)c1ccccc1 |  | 12.6 µM (active)
